“And” between values parts separate entries of the source, which are not always exact repeats. Equal values may be shown once. Results filed as inconclusive are left out. Where a call stands in place of a potency, no number is given. The source made the active and inactive calls. Unless noted, calls follow the shape of the dose curve; as a rule, active = well fitted curve in the direction sought with a large enough effect; inconclusive = small, poorly fitted or top-dose-only effect, or another doubt; inactive = no such curve, though single readings can be large; an effect the other way counts as inactive or inconclusive.
How the values were obtained:
[1] = qHTS of Trypanosoma Brucei Inhibitors: LOPAC Validation (AID 624147); details: purified enzyme assay, luminescence, 45 min; series mostly up to 57.5 µM
Summary of the method: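 Luminescent Kinase-Glo Plus end-point after 45 min room-temperature reaction of T. brucei pyruvate kinase started with 130 uM ADP (final). Buffer TEA 50 mM pH 7.2 with KCl, MgCl2, BSA, Tween-20; titration-based qHTS with fitted concentration-effect curves.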

[2] = biological target: Voltage-gated inwardly rectifying potassium channel KCNH2 (Homo sapiens) (UniProt Q12809); test: qHTS Assay for Small Molecule Inhibitors of the Human hERG Channel Activity (AID 588834); details: U2OS BacMam hERG, FluxOR thallium flux fluorescence; series mostly up to 46.1 µM;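 also: lower thallium flux fluorescence means stronger hERG block; nearly all actives have a fitted effect of over 50% in size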; also: potency is read from the fitted curve at half-maximal effect
Voltage-gated inwardly rectifying potassium channel KCNH2 (Homo sapiens), sequence (Q12809 whole entry, looked up): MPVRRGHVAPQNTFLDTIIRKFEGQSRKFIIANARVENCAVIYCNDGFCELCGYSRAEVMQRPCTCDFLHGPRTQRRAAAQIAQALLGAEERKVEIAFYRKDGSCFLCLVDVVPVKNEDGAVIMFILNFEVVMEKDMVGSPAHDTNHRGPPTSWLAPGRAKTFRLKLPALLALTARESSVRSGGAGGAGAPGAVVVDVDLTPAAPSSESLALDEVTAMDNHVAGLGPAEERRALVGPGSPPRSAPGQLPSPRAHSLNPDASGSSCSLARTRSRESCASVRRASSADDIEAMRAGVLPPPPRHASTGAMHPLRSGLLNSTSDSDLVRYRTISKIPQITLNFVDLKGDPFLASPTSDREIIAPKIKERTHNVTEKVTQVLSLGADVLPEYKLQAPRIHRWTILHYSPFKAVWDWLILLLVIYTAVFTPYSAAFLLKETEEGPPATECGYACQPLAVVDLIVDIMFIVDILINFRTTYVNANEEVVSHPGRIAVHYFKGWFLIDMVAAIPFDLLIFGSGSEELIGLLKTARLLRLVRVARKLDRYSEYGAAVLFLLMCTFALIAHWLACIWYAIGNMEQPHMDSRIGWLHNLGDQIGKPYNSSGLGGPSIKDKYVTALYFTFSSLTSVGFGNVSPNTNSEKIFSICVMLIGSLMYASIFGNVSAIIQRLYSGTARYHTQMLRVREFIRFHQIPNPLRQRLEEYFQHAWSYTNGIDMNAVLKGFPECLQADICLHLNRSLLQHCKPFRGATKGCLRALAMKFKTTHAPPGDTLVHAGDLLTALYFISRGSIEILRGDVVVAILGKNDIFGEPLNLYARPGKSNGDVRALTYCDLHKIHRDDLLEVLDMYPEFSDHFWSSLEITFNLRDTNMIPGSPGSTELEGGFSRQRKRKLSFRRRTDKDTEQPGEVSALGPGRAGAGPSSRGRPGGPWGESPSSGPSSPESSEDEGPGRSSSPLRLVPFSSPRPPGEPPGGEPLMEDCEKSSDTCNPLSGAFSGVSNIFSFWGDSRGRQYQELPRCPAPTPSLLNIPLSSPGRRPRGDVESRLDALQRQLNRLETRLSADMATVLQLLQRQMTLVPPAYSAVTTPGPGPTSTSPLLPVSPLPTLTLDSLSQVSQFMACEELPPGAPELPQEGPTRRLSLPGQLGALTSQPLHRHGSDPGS
Summary of the method: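 U2OS cells transduced with hERG via BacMam (MOI ~100), plated 2000/well, loaded with FluxOR thallium dye, compound ~10 min, then stimulation buffer; fluorescence decrease read kinetically; AC50 from Hill fits.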

[3] = biological target: Glutaminase kidney isoform, mitochondrial (Homo sapiens) (UniProt O94925); test: qHTS for Inhibitors of Glutaminase (GLS): LOPAC Validation (AID 624146); details: glutaminase enzyme activity inhibition; series mostly up to 46.1 µM; also: nearly all actives have a fitted effect of over 60% in size; also: potency is read from the fitted curve at half-maximal effect
Glutaminase kidney isoform, mitochondrial (Homo sapiens), sequence (O94925 whole entry, looked up, canonical isoform): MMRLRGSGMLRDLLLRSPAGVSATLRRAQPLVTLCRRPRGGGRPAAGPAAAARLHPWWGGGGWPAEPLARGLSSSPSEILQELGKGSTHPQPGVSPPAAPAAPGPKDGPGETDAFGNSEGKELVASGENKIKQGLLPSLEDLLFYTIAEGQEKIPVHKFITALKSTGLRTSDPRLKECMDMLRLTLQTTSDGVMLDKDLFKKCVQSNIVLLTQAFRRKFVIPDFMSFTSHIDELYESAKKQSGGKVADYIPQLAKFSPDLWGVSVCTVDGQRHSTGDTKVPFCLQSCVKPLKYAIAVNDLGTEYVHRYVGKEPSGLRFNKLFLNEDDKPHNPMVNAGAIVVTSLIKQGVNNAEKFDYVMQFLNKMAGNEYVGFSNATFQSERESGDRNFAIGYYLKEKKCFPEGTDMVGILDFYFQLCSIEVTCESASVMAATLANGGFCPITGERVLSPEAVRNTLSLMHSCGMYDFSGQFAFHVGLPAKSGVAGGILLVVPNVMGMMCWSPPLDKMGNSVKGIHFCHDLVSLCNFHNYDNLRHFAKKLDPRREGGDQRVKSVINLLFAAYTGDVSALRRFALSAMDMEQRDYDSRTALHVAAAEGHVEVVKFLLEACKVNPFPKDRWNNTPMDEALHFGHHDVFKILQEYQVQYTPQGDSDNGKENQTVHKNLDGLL
Summary of the method: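 Coupled fluorescence readout: glutamate oxidase/HRP/Amplex Red detect glutamate formed by hKGA from L-glutamine (1 mM solution added). Buffer 45 mM KH2PO4 pH 8.2, 0.02% Tween-20; reads at t0 and 30 min RT.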

[4] = biological target: Luciferin 4-monooxygenase (Photinus pyralis) (UniProt P08659); test: Biochemical firefly luciferase enzyme assay for NPC (AID 624030); also: nearly all actives have a fitted effect of over 70% in size; also: potency is read from the fitted curve at half-maximal effect; details: purified P. pyralis luciferase, luminescence, 5 min; series mostly up to 58.6 µM
Luciferin 4-monooxygenase (Photinus pyralis), sequence (P08659 whole entry, looked up): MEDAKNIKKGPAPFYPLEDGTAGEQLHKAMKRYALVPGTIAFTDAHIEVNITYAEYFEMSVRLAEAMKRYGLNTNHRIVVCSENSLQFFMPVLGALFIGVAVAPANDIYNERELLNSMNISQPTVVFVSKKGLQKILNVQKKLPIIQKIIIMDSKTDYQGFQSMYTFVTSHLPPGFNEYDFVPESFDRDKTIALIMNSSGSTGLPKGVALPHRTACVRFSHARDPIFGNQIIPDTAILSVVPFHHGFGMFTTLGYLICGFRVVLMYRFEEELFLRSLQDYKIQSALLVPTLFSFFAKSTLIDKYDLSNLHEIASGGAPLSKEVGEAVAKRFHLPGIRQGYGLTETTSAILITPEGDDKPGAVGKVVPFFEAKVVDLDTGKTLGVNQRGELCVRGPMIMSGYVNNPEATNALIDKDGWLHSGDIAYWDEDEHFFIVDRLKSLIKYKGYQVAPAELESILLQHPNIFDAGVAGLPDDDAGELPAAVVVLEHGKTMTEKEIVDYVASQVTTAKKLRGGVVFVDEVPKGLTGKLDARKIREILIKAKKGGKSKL
Summary of the method: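 Direct inhibition of firefly luciferase enzyme (10 nM final, 50 mM Tris Acetate) assessed by luminescence within 5 minutes. Percent activity scaled between DMSO and PTC124 positive control, with concentration-effect curves classified by fit quality and response.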

[5] = S16 Schwann cell viability assay (CellTiter-Glo assay) (AID 624031); details: S16 rat Schwann cells viability, 24 h; series mostly up to 57.5 µM;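 also: cellular ATP luminescence as a viability measure; nearly all actives have a fitted effect of over 70% in size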
Summary of the method: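 Native S16 rat Schwann cells, 500-750 cells/well in DMEM with 10% FBS, dosed with compound after overnight culture and incubated 24h at 37 degree Celsius/5% CO2. Viability by CellTiter-Glo luminescence; % activity normalized to no-cell wells and DMSO-treated cells.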

[6] = S16 Schwann cell PMP22 intronic element firefly luciferase assay (AID 624032); details: S16 rat Schwann cells, PMP22 element FLuc, 24 h; series mostly up to 57.5 µM; also: nearly all actives have a fitted effect of over 30% in size; also: potency is read from the fitted curve at half-maximal effect
Summary of the method: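 Luciferase reporter of PMP22 intronic-element expression in stably transfected S16 rat Schwann cells, read by ONE-Glo luminescence after 24 h compound exposure at 37 C. Activity scaled between DMSO (0%) and positive-control PTC124; concentration-effect curves quality-classified.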

[7] = S16 Schwann cell PMP22 intronic element beta-lactamase assay (AID 624044; calls by dose curve; also: nearly all actives have a fitted effect of over 15% in size); details: S16 rat Schwann cells, PMP22 element beta-lactamase FRET, 24 h; series mostly up to 38.3 µM
Summary of the method: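 Rat S16 Schwann cells with beta-Lac driven by a PMP22 intronic element, compound-treated 24 h at 37 °C. LiveBLAzer FRET B/G read: 460 nm normalized to potassium clavulanate vs DMSO; 535 nm FRET as viability; concentration-effect curves classified.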

CC1=NN=C(c2ccc(N)cc2)c2cc3c(cc2C1)OCO3
outcome [1]: inactive

O=C(O)[C@@H]1CCN1
Potency [2]: inactive | Potency [3]: inactive | outcome [1]: inactive

CCCN1CCO[C@@H]2c3cc(O)ccc3OC[C@H]21
Potency [2]: inactive | Potency [3]: 4.47 µM (active) and 1.41 µM (active) | outcome [1]: inactive

CCCN(CCC)[C@@H]1CCc2ccc(O)cc2C1
Potency [2]: 2.51 µM (active) | Potency [3]: inactive | outcome [1]: inactive

CC[C@@H](C(N)=O)N1CCCC1=O
Potency [3]: inactive | outcome [1]: inactive

COC(=O)[C@@H](N)CCCN=C(N)N[N+](=O)[O-]
Potency [4]: inactive | Potency [5]: inactive | Potency [6]: inactive | Potency [7]: inactive | Potency [3]: inactive | outcome [1]: inactive

C[C@@H]1O[C@H](C[N+](C)(C)C)C[C@H]1O
Potency [2]: inactive | Potency [3]: inactive | outcome [1]: inactive

c1ccc(C2(c3ccccc3)CC2C2=NCCN2)cc1 (stereo not drawn)
Potency [4]: inactive | Potency [5]: inactive | Potency [6]: inactive | Potency [7]: inactive | Potency [3]: inactive | outcome [1]: inactive

CC(C)(C)NC[C@H](O)c1ccc(O)cc1Cl
Potency [4]: inactive

CNCCc1c[nH]c2ccc(O)cc12
Potency [2]: inactive | outcome [1]: inactive

O=C1CCCN1CC#CCN1CCCC1
Potency [2]: inactive | Potency [3]: inactive | outcome [1]: inactive

Cc1nccc2c1[nH]c1ccccc12
Potency [2]: inactive | Potency [3]: inactive | outcome [1]: inactive

C[C@]12CC[C@@H]3[C@@H](CCC4=CC(=O)CC[C@@H]43)[C@@H]1CC[C@@H]2OC(=O)CCc1ccccc1
Potency [4]: inactive

C[C@@H]1[C@H](O)[C@@H](C)C=CC=CCCC=CC=CC=CC=C[C@H](O[C@H]2O[C@@H](C)[C@H](O)[C@@H](N)[C@@H]2O)CC2O[C@](O)(C[C@@H](O)[C@H](O)CC[C@@H](O)C[C@@H](O)C[C@@H](O)CC(=O)O[C@H]1C)C[C@H](O)[C@H]2C(=O)O
Potency [4]: inactive

CCCN(CCC)C1CCc2ccc(O)cc2C1 (stereo not drawn)
Potency [2]: 2.24 µM (active) | Potency [3]: inactive | outcome [1]: inactive

O=C(Nc1ccc(Oc2ccc(Cl)cc2)c(Cl)c1)c1cc(I)cc(I)c1O
Potency [6]: 10.2 µM (active)

C#CCOC(=O)C1=CCCN(C)C1
Potency [3]: inactive | outcome [1]: inactive

C/C=C(/C)C(=O)O[C@H]1C(C)=C2[C@H]([C@@H]1OC(=O)CCCCCCC)[C@@](C)(OC(C)=O)C[C@H](OC(=O)CCC)[C@@]1(O)[C@H]2OC(=O)[C@@]1(C)O
Potency [3]: inactive | outcome [1]: inactive

COc1cc([C@@H]2c3cc4c(cc3[C@@H](O)C3COC(=O)C32)OCO4)cc(OC)c1O (stereo partly drawn)
Potency [4]: inactive

CC(O)CN1CCN(CC(=O)[O-])CCN(CC(=O)[O-])CCN(CC(=O)[O-])CC1.[Gd+3] (stereo not drawn)
Potency [4]: inactive

CC(=O)NCCc1c[nH]c2ccccc12
Potency [2]: inactive | Potency [3]: inactive | outcome [1]: inactive

C=CCN1CC[C@]23CCCCC2[C@H]1Cc1ccc(O)cc13 (stereo partly drawn)
Potency [4]: inactive | Potency [5]: inactive | Potency [6]: inactive | Potency [7]: inactive | Potency [3]: inactive | outcome [1]: inactive

Cc1ccc(Cl)c(O)c1
Potency [4]: inactive | Potency [5]: inactive | Potency [6]: inactive

C[N+]1(C)C2CCC1CC(OC(=O)C(CO)c1ccccc1)C2 (stereo not drawn)
Potency [2]: inactive | Potency [3]: inactive | outcome [1]: inactive

O=C(O)c1ccccc1O
Potency [4]: inactive

O=C(N[C@H]1CN2CCC1CC2)c1ccc(Cl)cc1
Potency [3]: inactive | outcome [1]: inactive

CC(C)NCC(O)c1ccc([N+](=O)[O-])cc1 (stereo not drawn)
Potency [4]: inactive

CCC1(CCC(C)C)C(=O)NC(=O)NC1=O
Potency [4]: inactive

Cn1cnc(CCN)c1
Potency [2]: inactive | Potency [3]: inactive | outcome [1]: inactive

NC(N)=NOCCC(N)C(=O)O (stereo not drawn)
Potency [2]: inactive | Potency [3]: inactive | outcome [1]: inactive

NC1CC1c1ccccc1 (stereo not drawn)
Potency [2]: inactive | Potency [3]: inactive | outcome [1]: inactive

Cc1c(C(=O)c2cccc3ccccc23)c2cccc3c2n1[C@H](CN1CCOCC1)CO3
Potency [2]: 6.31 µM (active) | outcome [1]: inactive

CS(=N)(=O)CC[C@H](N)C(=O)O (stereo partly drawn)
Potency [2]: inactive | Potency [3]: inactive | outcome [1]: inactive

S=C(SSC(=S)N1CCCCC1)N1CCCCC1
Potency [4]: 8.09 µM (active)

Reference: PubChem BioAssay (NCATS)
